Cycloheximide cs = Cycloheximide Counterscreen for Small Molecule Inhibitors of Shiga Toxin. cell reporter, cycloheximide protein synthesis inhibition counterscreen. max response, %. 300,000 tested, 12% active. AID 2314, 2010; in the data active = max response mostly above about 13%, no sharp cut-off; inactive = mostly below about 14%; note: read at 38.3 µM for the half of the compounds with a filed dose
AmpC inh detg = qHTS Inhibitors of AmpC Beta-Lactamase (assay with detergent). 370,000 tested, 0.041% active. P00811. Potency, µM (doses to about 114 µM), actives largely listed as inhibitors. AmpC hydrolysis of nitrocefin, absorbance 480 nm, 0.01% Triton. AID 485294, 2010; note: nearly all actives have a fitted effect of over 25% in size
Target sequence (P00811 whole entry, looked up): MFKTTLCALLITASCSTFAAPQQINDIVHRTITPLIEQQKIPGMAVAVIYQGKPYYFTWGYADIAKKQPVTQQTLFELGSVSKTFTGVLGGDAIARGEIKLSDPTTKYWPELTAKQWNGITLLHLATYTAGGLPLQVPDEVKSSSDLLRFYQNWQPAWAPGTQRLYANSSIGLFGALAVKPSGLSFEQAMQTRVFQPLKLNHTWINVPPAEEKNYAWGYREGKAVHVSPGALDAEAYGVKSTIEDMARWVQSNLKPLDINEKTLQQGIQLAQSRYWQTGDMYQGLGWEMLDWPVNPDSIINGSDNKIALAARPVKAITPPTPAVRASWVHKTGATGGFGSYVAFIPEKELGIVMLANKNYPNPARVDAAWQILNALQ
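AmpC (5.3 nM in the dispensed reagent) in 20 mM phosphate pH 7.0 with 0.01% (detergent screen) or 0.0001% Triton X-100 was preincubated with compounds for 15 min at room temperature. Nitrocefin was then added from an 800 uM solution, and hydrolysis was followed at 480 nm.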
AMA1 RON2 block = qHTS for Inhibitors of AMA1-RON; Towards Development of Antimalarial Drug Lead: Primary Screen; Plasmodium falciparum AMA1 (3D7) - RON2 peptide interaction; AlphaScreen AMA1-biotinylated RON2 peptide binding; Potency, µM (highest dose often 58.2 µM), hits mostly inhibitors; 360,000 tested, 0.2% active; note: nearly all actives have a fitted effect of over 45% in size
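AMA1 (3D7) with his tag at 25 nM final met compounds first, then biotinylated RON2 peptide at 25 nM; detection used donor plus acceptor beads, 10 µg/mL apiece, read by AlphaScreen after 30 min at room temperature.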
SARS PLP yeast = qHTS of Yeast-based Assay for SARS-CoV PLP; S. cerevisiae expressing SARS-CoV PLpro, growth rescue; Potency, µM (top dose mostly 32.9 µM), usual class: activators; 330,000 tested, 0.19% active; calls by dose curve; note: nearly all actives have a fitted effect of over 55% in size
Shiga inhibitor = A qHTS for Small Molecule Inhibitors of Shiga Toxin; Vero cells, Shiga toxin protein synthesis inhibition reporter; inhibition, % at 38.7 µM; 290,000 tested, 9.2% active; AID 2315, 2010; in the data active = inhibition mostly above about 28%, no sharp cut-off; inactive = mostly below about 43%
AmpC inh no detg = qHTS Inhibitors of AmpC Beta-Lactamase (assay without detergent). AmpC nitrocefin hydrolysis, absorbance 480 nm, 0.0001% Triton. 330,000 tested, 0.52% active. Potency, µM (top dose mostly 57.1 µM), most hits filed as inhibitors. AID 485341, 2010; note: nearly all actives have a fitted effect of over 20% in size
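20 mM phosphate pH 7.0 + 0.01% (detergent screen) or 0.0001% Triton X-100; 5.3 nM AmpC reagent; cpd preinc 15 min RT; nitrocefin (800 uM stock) to start; A480 q20 s × 4 min; Activity was normalised to no-enzyme and no-compound control wells.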
Of the large screens only hits and unclear results are named; the others gave an inactive call. Shown is part of a subset that was picked to be rich in hits. Unless noted, calls come from the whole dose curve; as a rule, active = well fitted curve in the direction sought with a large enough effect; inconclusive = small, poorly fitted or top-dose-only effect, or another doubt; inactive = no such curve, though single readings can be large; an effect the other way counts as inactive or inconclusive.

Cc1ccccc1NC(=O)/C(C#N)=C/c1ccccc1C(F)(F)F	none
CCOc1ccc(NCc2cccn2-c2nnc(N3CCC(C(=O)NCCCN4CCCCC4)CC3)s2)cc1	Cycloheximide cs 17, Shiga inhibitor 23
Cc1cc(C)cc(N(CCC#N)C(=O)CSc2n[nH]c(N)n2)c1	none (no result: Cycloheximide cs, Shiga inhibitor)
O=C1CN(C(=O)/C=C/c2ccccc2F)c2ccccc2N1	Cycloheximide cs 27, Shiga inhibitor 75
CC(C)CC(NC(=O)OCc1ccccc1)C(=O)NC(Cc1ccccc1)C(=O)CCl (centres undefined)	none (no result: Cycloheximide cs, AmpC inh detg, SARS PLP yeast, Shiga inhibitor, AmpC inh no detg)
CC(C)N1C(=O)CCC1C(=O)NCc1ccco1 (centres undefined)	none
CNC(=O)c1sc(-c2ccccc2)nc1C	Cycloheximide cs 39, Shiga inhibitor 132
CCOc1ccc(NC(=O)c2c(NCc3ccc(C)o3)sc3c2CCC(C)C3)cc1 (centres undefined)	none (no result: Cycloheximide cs, AMA1 RON2 block, SARS PLP yeast, Shiga inhibitor, AmpC inh no detg)
CCN1C(=O)C(Cc2nc3ccccc3c(=O)n2C)c2ccccc21 (centres undefined)	AmpC inh detg inconclusive
O=C1/C(=C\c2ccco2)NC(=S)N1c1ccccc1	Cycloheximide cs 17.8
CC(C)CC(=O)N/C(N)=N/c1nc2ccccc2o1	Cycloheximide cs 51.1, Shiga inhibitor 103.0
COc1ccc2c(CN(C)c3ccccc3)cc(=O)oc2c1	Cycloheximide cs 22
COc1cc(C(C)=O)ccc1Oc1cnccn1	none
CCCN(Cc1ccccc1)C(=S)Nc1ccc(OCC)cc1	Cycloheximide cs 19, AmpC inh detg inconclusive
CC(C)=CC(=O)OCC(=O)Nc1ccc(Cl)cn1	Cycloheximide cs 19
CC1(C)CC(=O)C2=C(C1)Nc1ccccc1NC2c1ccc(F)c(F)c1 (centres undefined)	none
O=C(Nc1nc(-c2cccs2)cs1)c1ccco1	Cycloheximide cs 37.4, Shiga inhibitor 90.6
O=C(Nc1ccc2nc3ccccc3nc2c1)c1ccccc1	Cycloheximide cs 40, AmpC inh detg inconclusive, Shiga inhibitor 25
CCOc1cc(/C=C(\C#N)c2nc3ccccc3[nH]2)ccc1OC(C)C(=O)O (centres undefined)	Cycloheximide cs 30, Shiga inhibitor 77
O=C(Nc1ccccc1)c1cccnc1NCCc1ccccc1	none
O=C(COc1ccc(Cl)cc1)N1CCCCCCC1	none
O=C(CCCc1ccccc1)NCCCc1ccccc1	AMA1 RON2 block inconclusive
S=C(N=Nc1ccccc1)NNc1ccccc1	Cycloheximide cs 53.8, AMA1 RON2 block inconclusive, Shiga inhibitor 121.7
CCOc1ncnc2c1sc1nc3c(cc12)COC(C)(C)C3	none (no result: Cycloheximide cs, AmpC inh detg, SARS PLP yeast, Shiga inhibitor, AmpC inh no detg)
O=C(OCC(=O)N1CCCCCC1)c1ccccc1Br	none (no result: Cycloheximide cs, Shiga inhibitor)
Cn1nc(C(=O)NCc2ccccc2CN2CCCC2)c2ccccc2c1=O	AmpC inh detg inconclusive (no result: Cycloheximide cs, Shiga inhibitor)
O=P(NCc1ccccc1)(OCc1ccccc1)OCc1ccccc1	none (no result: Cycloheximide cs, AmpC inh detg, SARS PLP yeast, Shiga inhibitor, AmpC inh no detg)
COc1ccccc1NC(=O)c1ccc2[nH]c(C)cc(=O)c2c1	none (no result: Cycloheximide cs, AMA1 RON2 block, SARS PLP yeast, Shiga inhibitor, AmpC inh no detg)
O=C(Nc1nc(-c2ccccn2)cs1)c1ccco1	Cycloheximide cs 54.3, Shiga inhibitor 89.3
O=C1/C(=C/c2cccnc2)CC/C1=C\c1cccnc1	Cycloheximide cs 63
Clc1ccccc1C1CC(c2ccccc2)Nc2ncnn21 (centres undefined)	AmpC inh detg inconclusive, AmpC inh no detg 40µM
S=C(Nc1ccc2c(c1)OCO2)N1CCN(Cc2ccco2)CC1	Cycloheximide cs 20, Shiga inhibitor 28
Cc1[nH]c2ccccc2c1/C=N/Nc1nc2ccccc2[nH]1	Cycloheximide cs 43, Shiga inhibitor 112
O=C(NC(Cc1ccccc1)C(=O)O)/C(=C/c1cccc([N+](=O)[O-])c1)NC(=O)c1ccco1 (centres undefined)	none
CC(C)(C)NC(=S)N/N=C\c1ccc(-c2ccc([N+](=O)[O-])cc2)o1	Cycloheximide cs 37, Shiga inhibitor 73, AmpC inh no detg inconclusive
CC(=O)c1ccc(NC(=O)CCc2c(C)nn(-c3ccc(N4CCOCC4)nn3)c2C)cc1	Cycloheximide cs 44, Shiga inhibitor 40
CC(=O)NCCc1ccc(C(=O)Cn2cnc3ccccc3c2=O)cc1	Cycloheximide cs 79, Shiga inhibitor 78
O=[N+]([O-])c1ccc(N/N=C/c2ccc[nH]2)cc1	Cycloheximide cs 84, Shiga inhibitor 66, AmpC inh no detg inconclusive
CC(C)n1cc(C(=O)N2CCCC(Nc3ccc(F)c(F)c3)C2)cn1 (centres undefined)	Cycloheximide cs 27
CCN(CC)C(=O)c1ccc(COc2ccc(Cl)c(C)c2)o1	Cycloheximide cs 30, AmpC inh detg inconclusive (no result: Shiga inhibitor)
CCOc1ccc(-c2nc(N)ncc2-c2ccccc2)c(O)c1	none
Cc1cc(C(=O)Nc2ccc3nc(C)sc3c2)c2ccccc2n1	AmpC inh detg inconclusive
COc1cc(/C=N/n2cc(-c3ccccc3)[nH]c2=S)cc(OC)c1O	Cycloheximide cs 62.1
Cc1cc(C(=O)OCC(=O)NCc2cccs2)ccc1[N+](=O)[O-]	none (no result: Cycloheximide cs, AmpC inh detg, Shiga inhibitor)
O=C(NN=Cc1ccc(O)c(O)c1)c1ccccc1	none (no result: Cycloheximide cs, AmpC inh detg, SARS PLP yeast, Shiga inhibitor, AmpC inh no detg)
O=C(Nc1ccc(-c2nc3ccccc3s2)c(O)c1)c1ccc(Br)cc1	none (no result: Cycloheximide cs, AMA1 RON2 block, SARS PLP yeast, Shiga inhibitor, AmpC inh no detg)
COc1ccccc1NC(=O)Cn1nnc(C(=O)NCc2ccc3c(c2)OCO3)c1N	none
O=C1CC(c2ccc(O)cc2)Oc2ccccc21 (centres undefined)	none (no result: Cycloheximide cs, Shiga inhibitor)
COc1ccc2oc(C(=O)c3ccccc3)c(N)c2c1	Cycloheximide cs 65, Shiga inhibitor 135
O=c1c2ccccc2nnn1-c1ccccc1	none (no result: Cycloheximide cs, AmpC inh detg, SARS PLP yeast, Shiga inhibitor, AmpC inh no detg)
COc1cc(/C=N/OCC(=O)Nc2ccc(OC(F)F)cc2)ccc1OCc1ccccc1	Cycloheximide cs 45
COc1cccc2sc3ccc(C#CC4(O)CCCCC4)cc3c(=O)c12	Cycloheximide cs 39, Shiga inhibitor 43
COc1ccc(N(Cc2ccccc2)N=O)cc1	Cycloheximide cs 18 (no result: Shiga inhibitor)
CCCCn1c(=O)n(-c2ccc(Br)cc2F)c(=O)c2c3c(sc21)CN(C(C)=O)CC3	none (no result: Cycloheximide cs, AMA1 RON2 block, SARS PLP yeast, Shiga inhibitor, AmpC inh no detg)
CC(OC(=O)CNC(=O)c1ccc(Cl)c([N+](=O)[O-])c1)C(=O)NC1CCCCC1C (centres undefined)	AmpC inh detg inconclusive (no result: Cycloheximide cs, Shiga inhibitor)
Cc1ccc(C(=O)N/C(=C\c2ccccc2F)c2nc(=S)[nH][nH]2)cc1	AmpC inh no detg 25µM
COc1ccc(NC(=O)CN2CCC(C)CC2)c([N+](=O)[O-])c1	Cycloheximide cs 22, AmpC inh detg inconclusive
CCCOc1cccc(C2C(C(=O)c3ccco3)=C(O)C(=O)N2CCN(CC)CC)c1 (centres undefined)	none

High-throughput results: PubChem, National Center for Advancing Translational Sciences (NCATS)
